Shown are actives, neighbours in structure and some others; about 6% of the full set was active somewhere.
Tau fibril FP = qHTS for Inhibitors of Tau Fibril Formation, Fluorescence Polarization. 280,000 compounds, 0.39% hits. K18 P301L tau heparin fibrillization, Alexa594 FP, 6 h. Potency, µM (highest dose often 57.7 µM), without a hit: at the highest dose activity, negative = inhibition, actives largely listed as inhibitors; note: nearly all actives have a fitted effect of over 55% in size
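K18 P301L tau (15 uM unlabeled/0.24 uM Alexa 594-labeled, final) + compound + heparin 20 uM final; 100 mM NaOAc pH 7; 6 hr 37 C; ThT 30 uM final added, 1 hr RT; FP ex 555/em 632 nm.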
PLK1 PBD block = qHTS for Inhibitors of PLK1-PDB (polo-like kinase 1 - polo-box domain): Primary Screen. Plk1 PBD binding of FITC phosphopeptide, fluorescence polarization. Potency, µM, inactives show max response, negative = inhibition, hits mostly inhibitors. 360,000 compounds, 2.8% hits. AID 720504, 2013; note: series mostly up to about 57 µM; nearly all actives have a fitted effect of over 65% in size
Tau ThT inhib = qHTS for Inhibitors of Tau Fibril Formation, Thioflavin T Binding. recombinant tau K18 P301L, heparin-induced fibrillization, ThT fluorescence. 270,000 compounds, 2.1% hits. Potency, µM (top dose mostly 57.4 µM), for the others: at the highest dose activity, negative = inhibition, usual class: inhibitors. Microtubule-associated protein tau (Homo sapiens), P10636; note: nearly all actives have a fitted effect of over 55% in size
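Aggregation was driven by heparin (20 uM final) acting on recombinant tau […] bearing P301L in 100 mM sodium acetate pH 7; fibrils were detected with Thioflavin T.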
Tau fluor cs = Counterscreen qHTS for Inhibitors of Tau Fibril Formation, Fluorescence Polarization. 280,000 compounds, 0.93% hits. AID 1463, 2008. tau K18 P301L (four-repeat tau fragment) Alexa594 fluorescence, heparin fibrillization. Potency, µM (top dose mostly 57.7 µM), inactives show top-dose activity change, negative = decrease; note: nearly all actives have a fitted effect of over 55% in size
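Human K18 P301L tau (15 uM unlabeled plus 0.24 uM Alexa 594-labeled, final) in 100 mM sodium acetate pH 7 was mixed with compound and 20 uM heparin and incubated 6 hr at 37 C.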
VDR inh = Inhibitors of the vitamin D receptor (VDR): qHTS; Vitamin D3 receptor (Homo sapiens), P11473; VDR-SRC2-3 peptide fluorescence polarization, 2 h; Potency, µM, inactives show max response, negative = inhibition, usual class: inhibitors; 400,000 compounds, 0.93% hits; AID 504847, 2011
Target sequence (P11473 whole entry, looked up): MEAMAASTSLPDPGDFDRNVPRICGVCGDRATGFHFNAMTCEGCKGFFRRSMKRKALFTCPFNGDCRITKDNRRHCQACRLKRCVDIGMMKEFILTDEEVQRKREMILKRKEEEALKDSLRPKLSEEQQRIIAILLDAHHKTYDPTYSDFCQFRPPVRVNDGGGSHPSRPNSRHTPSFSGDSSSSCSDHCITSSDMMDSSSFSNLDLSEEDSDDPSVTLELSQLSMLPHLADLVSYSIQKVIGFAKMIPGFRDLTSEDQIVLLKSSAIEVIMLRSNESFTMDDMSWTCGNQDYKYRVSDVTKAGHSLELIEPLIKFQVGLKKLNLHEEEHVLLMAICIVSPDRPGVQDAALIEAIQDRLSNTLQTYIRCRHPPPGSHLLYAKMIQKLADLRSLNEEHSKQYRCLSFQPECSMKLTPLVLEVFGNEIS
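Fluorescence polarization assay measuring small-molecule disruption of VDR binding to the coregulator peptide SRC2-3. Compounds were pin-transferred (23 nl) into the reagent mix and incubated 2 h at room temperature before reading.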
Sfp inh = qHTS Assay for Inhibitors of Bacillus subtilis Sfp phosphopantetheinyl transferase (PPTase); 310,000 compounds, 3.5% hits; 4'-phosphopantetheinyl transferase ffp (Bacillus subtilis), Q9F4F7; Biochemical Sfp PPTase activity, qHTS; Potency, µM, for the others: largest response in the series, negative = inhibition, most hits filed as inhibitors;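 note: the enzyme is Sfp with the accession as filed and its product quenches rhodamine fluorescence; 0% = enzyme reaction without inhibitor and -100% = no enzyme wells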
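With Hepes-Na pH 7.6 buffer containing 10 mM MgCl2, Sfp (15 nM) modified BHQ-2-YbbR (12.5 uM) using rhodamine-CoA (5 uM). Two reads 30 minutes apart at 525/598 nm yielded each well's rate.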
An asterisk follows results filed as active; u = inconclusive; x = no result shown; [ ] = another dose, or the depositor's remark. Calls come from the whole dose curve; as a rule, active = well fitted curve in the direction sought with a large enough effect; inconclusive = small, poorly fitted or top-dose-only effect, or another doubt; inactive = no such curve, though single readings can be large; an effect the other way counts as inactive or inconclusive. Unless noted, % is set by controls: 0 for no effect and ±100 for the full control effect; potency is the fitted concentration of half-maximal effect.

SMILES | Tau fibril FP | PLK1 PBD block | Tau ThT inhib | Tau fluor cs | VDR inh | Sfp inh
CCC1OC(=O)CC(O)C(C)[C@@H](O[C@@H]2OC(C)[C@H](O[C@@H]3C[C@@](C)(O)C(O)C(C)O3)C(N(C)C)C2O)[C@H](CC=O)CC(C)C(=O)/C=C/C(C)=C/[C@@H]1COC1OC(C)C(O)C(OC)[C@@H]1OC (stereo partly drawn) | -0.1% | x | -3.2% | -6.2% | -3.4% | 19.2%
CN(C)c1ccc(/C=C2\CCCN=C2c2cccnc2)cc1 | -0.8% | x | u | -13.9% | x | -14.4%
Cc1ccc(-c2cn3c(=S)[nH]nc3s2)cc1 | 1.3% | -26.2% | -19.3% | -16.8% | -14.0% | 35.5µM*
O=C1CC(c2ccccc2Br)c2c(c3ccccc3oc2=O)O1 (stereo not drawn) | -9.9% | x | -1.3% | -8.7% | 12.9% | x
C/C=C1/CN2CC[C@]34C(=C(C=O)[C@@H]1C[C@H]23)Nc1c(O)cccc14 | -8.3% | x | -15.7% | -12.5% | 1.0% | -14.2%
Cc1ccc(Cl)cc1NC(=O)N(Cc1ccc2c(c1)OCO2)C1CCN(Cc2ccccc2)CC1 | 1.0% | x | -7.5% | -8.8% | -14.1% | x
CN(C)CCNC(=O)c1cccn(Cc2cccc(C(F)(F)F)c2)c1=O | -6.8% | 18.9µM* | -6.6% | -3.2% | u | 22.3%
COC(=O)C1CN(C#N)N(c2ccc(Cl)cc2)C12c1ccccc1-c1ccccc12 (stereo not drawn) | u | u | 10µM* | -27.2% | u | -17.3%
CCN1C(=O)c2ccccc2Sc2ccc(NC(=O)c3ccc(C)c(F)c3)cc21 | u | x | 5.3% | -19.3% | 20.0% | x
CC(=O)C1CCC2C3CCC4CC(O)CCC4(C)C3CC(O)C12C (stereo not drawn) | 1.9% | x | -1.9% | -6.0% | 5.0% | -8.8%
COc1ccc(/C=C/C(=O)Nc2ccc(C)cc2)cc1 | u | x | 12.4% | -22.4% | 4.7% | x
Cc1cccc(C(=O)NC(Oc2ccccc2)C(Cl)(Cl)Cl)c1 (stereo not drawn) | -3.2% | 15µM* | -7.8% | 3.3% | u | 16.5%
CCN1C(=O)N(CC)C(=O)C2(Cc3ccccc3N3CCN(c4ccccc4)CC32)C1=O (stereo not drawn) | -11.6% | -14.9% | u | -7.5% | -13.4% | 70.8µM*
O=C(Nc1ccon1)c1cccn(Cc2cccc([N+](=O)[O-])c2)c1=O | -14.8% | x | -4.7% | -9.4% | -4.1% | x
O=[N+]([O-])c1cc([As](=O)(O)O)ccc1O | 2.0% | -3.8% | u | -18.8% | -21.9% | -2.3%
COc1ccc(C2=NCC(=O)N(CC(=O)NCc3ccco3)c3sc4c(c32)CCCC4)cc1OC | -8.8% | -7.4% | -24.2% | -13.6% | 11.1% | 50.1µM*
COc1ccc(OC)c(-n2c(O)c(/C=C3\C=Nc4ccccc43)c(=O)[nH]c2=O)c1 | x | 9.47µM* | x | x | -23.8% | 50.1µM*
CN(C)c1ccc(/C=C2\C(=O)NC(=O)N(Cc3ccc(F)cc3)C2=O)cc1 | -13.3% | 1.19µM* | x | -6.6% | -13.8% | -17.5%
Cc1ccc(OCC(=O)N/N=C\c2ccc(O)c([N+](=O)[O-])c2)c([N+](=O)[O-])c1 | 6.1% | -18.5% | 12.6µM* | -21.7% | -12.3% | -8.4%
CC(=O)Oc1ccc(Cl)c2cccnc12 | -8.2% | x | -22.8% | -27.6% | 3.5% | 22.0%
O=C1NC(=O)C2(Cc3ccccc3N3CCCC32)C(=O)N1c1ccccc1 (stereo not drawn) | u | -14.1% | u | -18.8% | -11.3% | u
O=C1C=CC[C@@H]2[C@H]3CCCN4CCC[C@@H](CN12)[C@@H]34 | -3.7% | x | -4.0% | 0.1% | -8.3% | -7.2%

Bioassay records: PubChem, National Center for Advancing Translational Sciences (NCATS)
